In the library only some 19% were active in any assay of this set; here they are far more common.
TDP1 cell CPT = qHTS for Inhibitors of human tyrosyl-DNA phosphodiesterase 1 (TDP1): qHTS in cells in presence of CPT; 420,000 tested, 12% active; chicken DT40 Tdp1-/-;hTDP1 cells + 20 nM CPT, ATP luminescence, 48 h; Potency, µM (titrated, usually from 46.2 µM), inactives show at the highest dose activity change, negative = growth inhibition, most hits filed as inhibitors; AID 686979, 2013; note: nearly all actives have a fitted effect of over 55% in size
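Chicken DT40 Tdp1-/- cells stably complemented with human TDP1 were seeded at 400 cells/well in medium containing 20 nM camptothecin, exposed to pin-transferred compounds, and grown at 37 °C for at least 48 hr. Viability was read as ATP luminescence.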
HT1080NT lethal = qHTS for induction of synthetic lethality in tumor cells producing 2HG: qHTS for the HT-1080-NT fibrosarcoma cell line. 360,000 tested, 1.6% active. HT-1080-NT fibrosarcoma viability, CellTiter-Glo ATP luminescence, 48 h. Potency, µM (titrated, usually from 46.1 µM), for inactives: at the top dose activity, negative = less viability, hits mostly cytotoxic;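 note: NT is the 2HG producing partner of a matched IDH1 knockdown line; 0% = DMSO-treated cells and -100% = media-only wells without cells; nearly all actives have a fitted effect of over 55% in size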
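HT-1080-NT fibrosarcoma cells (2HG-overproducing), 750 cells/well in RPMI with 5% FBS, dosed after 2 h and incubated 48 h at 37C. CellTiter-Glo luminescence normalized to DMSO and no-cell wells; concentration-response curves fitted and classed.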
KB-V1 MDR tox = qHTS assay for MDR1-selective chemotherapeutics: Primary screen using the drug-selected MDR subline cells KB-V1 | KB-V1 MDR cells viability, CellTiter-Glo, 72 h | Potency, µM (titrated, usually from 46.1 µM), usual class: cytotoxic | 400,000 tested, 3.4% active | AID 1347076, 2019; note: nearly all actives have a fitted effect of over 60% in size
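Readout: CellTiter-Glo luminescence, 10 min after addition. Cells: KB-V1 MDR subline, 72 h at 37 degrees C with compound. Analysis: corrected, normalized data fitted to concentration-effect curves.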
HT1080 IDH1KD tx = qHTS for induction of synthetic lethality in tumor cells producing 2HG: qHTS for the HT-1080-IDH1KD cell line; 360,000 tested, 2% active; HT-1080 IDH1 knockdown viability, ATP luminescence, 48 h; AID 686971, 2013; Potency, µM (titrated, usually from 46.1 µM), for the others: at the top dose activity, negative = toxicity, actives largely listed as cytotoxic;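 note: 0% = DMSO wells and -100% = cell-free medium wells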
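Assay cells: HT-1080 with IDH1 knockdown, 750 per well, RPMI/5% FBS. Exposure: 48 h at 37 °C following 2 h pre-incubation. Read: CellTiter-Glo luminescence; fitted concentration-response, curve class assigned.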
TDP1 cell noCPT = qHTS for Inhibitors of human tyrosyl-DNA phosphodiesterase 1 (TDP1): qHTS in cells in absence of CPT | DT40 Tdp1-/- hTDP1 cells, no CPT, ATP luminescence, 48 h | Potency, µM (top dose mostly 46.2 µM), for inactives: top-dose activity change, negative = growth inhibition, most hits filed as inhibitors | 420,000 tested, 15% active; note: nearly all actives have a fitted effect of over 55% in size
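Chicken DT40 Tdp1-/- cells stably complemented with human TDP1 were seeded at 400 cells/well with DMSO in place of 20 nM camptothecin. After compound pinning, cells grew at least 48 hr at 37 °C; viability read by CellTiter-Glo luminescence.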
KB-3-1 cytotox = qHTS assay for MDR1-selective chemotherapeutics: Primary screen using the parental adenocarcinoma cell KB-3-1 | KB-3-1 viability, CellTiter-Glo ATP luminescence, 72 h | Potency, µM (doses to about 46.1 µM), most hits filed as cytotoxic | 400,000 tested, 1.4% active; note: nearly all actives have a fitted effect of over 60% in size
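Viability of parental KB-3-1 cells, measured by CellTiter-Glo luminescence, followed a 72 h incubation at 37 °C with pinned compounds in phenol-red-free DMEM containing 10% FBS.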
The depositor's hits bear a star; i = inactive; ? = inconclusive; . = not tested or not shown; [ ] = dose if it differs, or a comment. Calls come from the whole dose curve; as a rule, active = well fitted curve in the direction sought with a large enough effect; inconclusive = small, poorly fitted or top-dose-only effect, or another doubt; inactive = no such curve, though single readings can be large; an effect the other way counts as inactive or inconclusive. Unless noted, % is set by controls: 0 for no effect and ±100 for the full control effect; potency is the fitted concentration of half-maximal effect.

SMILES | TDP1 cell CPT | HT1080NT lethal | KB-V1 MDR tox | HT1080 IDH1KD tx | TDP1 cell noCPT | KB-3-1 cytotox
COc1ccc(S(=O)(=O)N(Cc2ccccc2)Cc2nc3ccccc3c(=O)[nH]2)cc1 | 4.6µM* | -23% | ? | 3%[9.24 µM] | 5.2µM* | i
CC1(C(=O)NS(=O)(=O)C2CC2)CCCN(C(=O)C2(c3ccc(Cl)cc3)CCCC2)C1 (configuration not stated) | ? | 17% | i | 3% | 12µM* | i
O=C(NCc1ccccc1)c1cc(C2CCCN(C(=O)CCc3ccccc3)C2)on1 (configuration not stated) | -19% | -1% | i | -1% | ? | i
O=C1C=CC2C(c3ccc4c(c3)OCO4)CC1N2Cc1ccccc1 (configuration not stated) | 8.2µM* | -19% | ? | -20% | 6.5µM* | 9.2µM*
CCN1CCN(Cc2c(O)ccc3c(=O)c(-c4ccccc4OC)coc23)CC1 | -19% | 0% | i | 7% | -5% | i
COC(=O)c1cc(NC(=O)c2nn(C)c3c2CSc2ccccc2-3)cc(C(=O)OC)c1 | 6% | . | . | . | 5% | .
Cc1ccc(S(=O)(=O)N2C[C@H]3C(=O)C[C@@H](c4ccccc4)N(S(=O)(=O)c4cccc(C)c4)[C@H]3C[C@H]2c2ccccc2)cc1 | -23% | 14% | i | 13% | ? | i
CC(C)COc1ccc(Nc2ncnc3ccc(Br)cc23)cc1 | 12µM* | . | ? | . | ? | i
O=C(CCn1c2c(c3ccccc31)CCCC2)NNC(=O)c1ccc([N+](=O)[O-])cc1 | 21µM* | -1% | i | -1% | 12µM* | i
CCCCCC(=O)N1C[C@H](n2cc(-c3ccc(F)cc3)nn2)[C@@H](O)C[C@@H]1c1ccc(Cl)cc1 | ? | 16µM* | ? | ? | 26µM* | ?
COc1ccccc1NC(=O)c1ccc(NC(=O)c2cc3c(s2)CCC3)cc1 | ? | -16% | ? | -20% | 16µM* | i
O=C(O)c1ccc(N2CCN(c3ccc(Cl)cc3)CC2)c([N+](=O)[O-])c1 | 11% | -8% | i | -12% | -4% | i
c1ccc(CN2CCC(CNc3ncnc4ccccc34)C2)cc1 (configuration not stated) | 21µM* | ? | ? | -16% | 10µM* | i
COC(=O)C1=C(C)N(C)C(C)=C(C(=O)OC)C1c1ccc(Cl)cc1 | -24% | 3% | i | -8% | ? | ?
CN1OC[C@@H]2CN(S(=O)(=O)c3cccc(C(F)(F)F)c3)[C@H](c3ccc(-c4cccnc4)cc3)C[C@@H]21 | 29µM* | -6% | i | ? | 21µM* | i
CCN(CC)S(=O)(=O)c1ccc(N/N=C/c2cc(OC)c(OC)cc2OC)nc1 | -5% | 1% | i | 1% | ? | i
CC(C(=O)NC1C=CS(=O)(=O)C1)N1C(=O)/C(=C\c2ccccc2)SC1=S (configuration not stated) | ? | -3% | ? | -3% | ? | i
CCc1ccccc1NC(=O)c1cc([N+](=O)[O-])ccc1N1CCOCC1 | -19% | 19% | i | 7% | 12% | i
CC(=O)Nc1nonc1-c1nc2ccccc2n1Cc1ccccc1Br | 16µM* | . | i | . | 15µM* | ?
Cc1cccc(C)c1NC(=O)C(=O)NCC1CCCN1S(=O)(=O)c1ccccc1 (configuration not stated) | ? | -3% | i | 4% | 12µM* | i
CC(C)(C)NC(=O)CSc1nc2ccc(NC(=O)CSc3nnc(N)s3)cc2s1 | 21µM* | 2% | i | -2% | 9.2µM* | i
CC(C)(C)[C@H]1CCC(=O)N(CCSc2ccc(Br)cc2)CC1 | ? | . | ? | . | 22µM* | i
COc1ccccc1CNC(=O)CC(C)C | 23µM* | 16% | i | 23% | ? | i
COc1cc(F)ccc1-c1csc(C(O)(c2ccccc2)C(F)(F)F)n1 (configuration not stated) | 23µM* | ? | i | -26% | 15µM* | i
O=C(NCc1ccncc1)C(=O)NCC(c1ccco1)N1CCN(c2ccc(F)cc2)CC1 (configuration not stated) | ? | -1% | 2.6µM* | 2% | ? | ?
SMILES | TDP1 cell CPT | HT1080NT lethal | KB-V1 MDR tox | HT1080 IDH1KD tx | TDP1 cell noCPT | KB-3-1 cytotox
O=C(COc1ccc(Cl)cc1)OCc1ccc(Cl)cc1 | 1% | 1% | i | 10% | -4% | i
COc1cccc(C(O)c2nc(-c3ccc(OC)nc3)cs2)c1 (configuration not stated) | ? | -4% | i | -1% | ? | i
O=C1c2ccccc2C(Nc2cccnc2)N1Cc1ccccc1 (configuration not stated) | -13% | 1% | i | -1% | -20% | i
CCN(Cc1ccccc1OC)CC1CCCN(CCc2cccc(OC)c2)C1 (configuration not stated) | 15µM* | -27% | i | ? | ? | i
O=C(COc1ccc2ccccc2c1Br)Nc1cccnc1 | 16µM* | -10% | i | -12% | ? | i
COc1ccc(-c2noc(-c3ccc(NCc4ccc(C)cc4)c([N+](=O)[O-])c3)n2)cc1OC | -2% | . | i | . | 3% | i
Cc1nn(CC(=O)NCCN2CCCCC2C)c(=O)c2cc(-c3ccccc3)nn12 (configuration not stated) | -12% | 6% | i | 0% | -24% | i
CCOC(=O)c1c(C)oc2ccc(O)c(CN3CCCCC3)c12 | ? | ? | i | -21% | -29% | i
Cc1ccccc1NC(=O)c1nc(S(=O)(=O)Cc2ccccc2F)ncc1Cl | 1.3µM* | . | i | . | 5µM* | ?
COc1cc(C(O)c2nc(-c3cccs3)cs2)ccc1F (configuration not stated) | ? | -8% | i | -19% | ? | i
CC1C/C(=N\NC(=S)NCc2ccccc2)CC(C)(C)C1 (configuration not stated) | ? | 10% | i | 2% | 26µM* | i
COc1cc(Cl)c(C)cc1NC(=O)c1cc(CN2CCOCC2)on1 | ? | . | i | . | ? | i
COc1ccc(C(=O)c2ccccc2)cc1 | 16% | 1% | i | 11% | -11% | ?

Compound activity deposited in PubChem by National Center for Advancing Translational Sciences (NCATS).
